From the supplement of paper PMC8387472

Assays:
Experiment in all cases: fraction of edited reads among all mapped reads; higher = more Cas9 editing
Details in all cases: mESC; 2uM; 72 h treatment, harvest day 5
[1] = compound: CC(=O)O/N=C1\C(=O)N(Cc2cc(Cl)ccc2Cl)c2ccc(Cl)cc21
[2] = compound: CC(C)(C#N)c1ccc(N2C(=O)OCc3cnc4ccc(-c5cnc6ccccc6c5)cc4c32)cc1
[3] = compound: CCCCOc1c(C(=O)c2c(F)cc(C)cc2F)c[nH]c2nncc1-2
[4] = compound: CCN1CCN(CC(=O)Nc2ccc(-c3cccc4c(=O)cc(N5CCOCC5)oc34)c3sc4ccccc4c23)CC1
[5] = compound: CCc1c2c(nc3ccc(OC(=O)N4CCC(N5CCCCC5)CC4)cc13)-c1cc3c(c(=O)n1C2)COC(=O)[C@]3(O)CC [Irinotecan HCl Trihydrate]
[6] = compound: CCn1c(=O)c(-c2ccc(Cl)cc2Cl)cc2cnc(Nc3ccc(N4CCNCC4)c(F)c3)nc21
[7] = compound: CNc1ccc([N+](=O)[O-])c(Nc2ccc3[nH]ncc3c2)n1
[8] = compound: CO[C@H]1/C=C/O[C@@]2(C)Oc3c(C)c(O)c4c(O)c(c(/C=N/N5CCN(C6CCCC6)CC5)c(O)c4c3C2=O)NC(=O)/C(C)=C\C=C\[C@H](C)[C@H](O)[C@@H](C)[C@@H](O)[C@@H](C)[C@H](OC(C)=O)[C@@H]1C [Rifapentine]
[9] = compound: COc1ccccc1-c1cc(Nc2cccc(CS(N)(=O)=O)c2)ncn1
[10] = compound: C[C@@H]1CN(CC(=O)Nc2ccc3c(c2)Cc2cccc(-c4cc(=O)cc(N5CCOCC5)o4)c2S3)C[C@H](C)O1
[11] = compound: Cc1cc(C)nc(SCC(=O)Nc2ncc(Cc3cccc4ccccc34)s2)n1
[12] = compound: Cc1ccc(C(=O)NCCCCCC(=O)Nc2ccccc2N)cc1
[13] = compound: Cc1cccc(CC(=O)N2CCc3c2ccc(-c2cn(C)c4ncnc(N)c24)c3F)n1
[14] = compound: NC(=O)c1ccc2nc(-c3ccc(Oc4ccc(Cl)cc4)cc3)[nH]c2c1 [Chk 2 inhibitor II (BML-277)]
[15] = compound: Nc1cc(F)ccc1NC(=O)c1ccc(CNC(=O)/C=C/c2cccnc2)cc1 [Tucidinostat (Chidamide)]
[16] = compound: Nc1nc2[nH]cc(CCc3ccc(C(=O)N[C@@H](CCC(=O)O)C(=O)O)cc3)c2c(=O)[nH]1 [Pemetrexed]
[17] = compound: Nc1ncnc2c1c(-c1cnc3[nH]ccc3c1)nn2C1CCCC1
[18] = compound: O=C(c1cccc(Cl)c1F)N1CCN(Cc2cccc(Nc3nccs3)n2)CC1
[19] = compound: O=C1Cc2c([nH]c3ccc(Br)cc23)-c2ccccc2N1 [Kenpaullone]
[20] = compound: O=c1c(-c2ccc(O)cc2)coc2cc(O)cc(O)c12 [Genistein]

Target	fraction of edited reads among all mapped reads [1]	fraction of edited reads among all mapped reads [2]	fraction of edited reads among all mapped reads [3]	fraction of edited reads among all mapped reads [4]	fraction of edited reads among all mapped reads [5]	fraction of edited reads among all mapped reads [6]	fraction of edited reads among all mapped reads [7]	fraction of edited reads among all mapped reads [8]	fraction of edited reads among all mapped reads [9]	fraction of edited reads among all mapped reads [10]	fraction of edited reads among all mapped reads [11]	fraction of edited reads among all mapped reads [12]	fraction of edited reads among all mapped reads [13]	fraction of edited reads among all mapped reads [14]	fraction of edited reads among all mapped reads [15]	fraction of edited reads among all mapped reads [16]	fraction of edited reads among all mapped reads [17]	fraction of edited reads among all mapped reads [18]	fraction of edited reads among all mapped reads [19]	fraction of edited reads among all mapped reads [20]
44.0 (DMSO control at this site: 1-bp insertion 0.181, MH deletion 0.512, edited 0.123) ACACATACCTTCTTCGAGGCAGCCAGCATGATGAGACAGGTCTCCCACAAACACATCGTGT	0.149	0.14	0.157	0.0618	0.202	0.138	0.17	0.251	0.195	0.111	0.232	0.141	0.191	0.167	0.124	0.138	0.124	0.11	0.265	0.167
3.0 (DMSO control at this site: 1-bp insertion 0.109, MH deletion 0.149, edited 0.09) TGCTAGCGCCCCCACAAAGCGGACCAGCCAGCACTATAGGGAATAAGGCCAACTTGCACCC	0.101	0.0887	0.115	0.0444	0.124	0.099	0.103	0.178	0.123	0.0619	0.162	0.0928	0.145	0.126	0.0815	0.12	0.0841	0.0816	0.193	0.13
16.0 (DMSO control at this site: 1-bp insertion 0.172, MH deletion 0.29, edited 0.05) CGGACTGCACACATGGGTAGGATCGTGCACGCGAGGTAGGATCGTGCACGCGAAGTTATTC	0.0491	0.0603	0.0612	0.0319	0.079	0.0596	0.0609	0.0951	0.076	0.0437	0.0974	0.052	0.0804	0.0597	0.0541	0.0594	0.0586	0.043	0.128	0.0716
30.0 (DMSO control at this site: 1-bp insertion 0.074, MH deletion 0.67, edited 0.142) GAGCTGGCATGAGTATTTGTGCCACATGGCTCCCACATGGCTCCACATGCAAGTTTGAAAC	0.142	0.149	0.158	0.066	0.204	0.156	0.187	0.224	0.177	0.134	0.226	0.147	0.212	0.179	0.129	0.148	0.143	0.112	0.286	0.191
39.0 (DMSO control at this site: 1-bp insertion 0.328, MH deletion 0.371, edited 0.204) CTGCACAGTCACTTAGGATAGGAGAAGATGATGTATAGGGTTTAGTGGGAGATGTTGCAAG	0.191	0.182	0.214	0.0792	0.252	0.192	0.223	0.335	0.248	0.191	0.3	0.189	0.29	0.229	0.184	0.177	0.196	0.141	0.328	0.231
45.0 (DMSO control at this site: 1-bp insertion 0.017, MH deletion 0.666, edited 0.101) TTACACAGCATGAACTGCTAGGTGATGATGTCAGATTCGGTTTTACTAACTTCTCCAAAAA	0.115	0.112	0.119	0.0494	0.153	0.113	0.133	0.203	0.144	0.0499	0.195	0.111	0.151	0.127	0.0928	0.0998	0.0941	0.069	0.233	0.139
25.0 (DMSO control at this site: 1-bp insertion 0.017, MH deletion 0.774, edited 0.143) GGGCCTGAATGGTGTGGACATCTACTCGCTGGTGAGCTGGTGACTGAAAACATTCAGTGGC	0.18	0.183	0.184	0.0836	0.211	0.167	0.199	0.306	0.205	0.0682	0.278	0.159	0.228	0.194	0.14	0.16	0.15	0.109	0.31	0.203
40.0 (DMSO control at this site: 1-bp insertion 0.072, MH deletion 0.192, edited 0.189) GCGAATCAACTGTTCAACAACAGCAGCAGCCACCTGGAGGACTACAGTGGCCTGTCCGTGT	0.203	0.198	0.224	0.0829	0.259	0.184	0.242	0.327	0.271	0.219	0.334	0.199	0.298	0.238	0.193	0.179	0.201	0.142	0.432	0.24
18.0 (DMSO control at this site: 1-bp insertion 0.114, MH deletion 0.789, edited 0.094) GCGCAAGTGCATAAGTTTTTCTTAAGGCGTGCCTTTAAGGCGTGCCTTTGTCGGTCCTGGA	0.103	0.109	0.105	0.064	0.111	0.0889	0.116	0.175	0.122	0.0564	0.155	0.0986	0.121	0.106	0.0855	0.0951	0.0956	0.0736	0.162	0.131
4.0 (DMSO control at this site: 1-bp insertion 0.146, MH deletion 0.523, edited 0.125) ACGCCTTAGTGCACGAGTGACGGGATAATGTGGTCTCAGGTAATTGATAGGCTTCCAACTT	0.157	0.149	0.155	0.0719	0.194	0.136	0.182	0.243	0.188	0.0881	0.237	0.155	0.209	0.166	0.13	0.16	0.15	0.0959	0.306	0.175
43.0 (DMSO control at this site: 1-bp insertion 0.134, MH deletion 0.714, edited 0.104) AGTTTAACTTACTCCGGCCAAAAAAGAACTGCACCTCTGGAGCGGGTTAGTGGTGGTGGTA	0.15	0.143	0.151	0.0617	0.184	0.119	0.164	0.218	–	0.0771	0.219	0.137	0.172	0.155	0.116	0.093	0.126	0.0909	0.271	0.179
26.0 (DMSO control at this site: 1-bp insertion 0.518, MH deletion 0.262, edited 0.026) AGGGCGCGCCCCACGCACTCTGCGGCAAGTCCCTCTGCGGCAAGTCCTCGGCCCGGAAGAC	0.0291	0.0255	0.0319	0.0118	0.0344	0.0242	0.0263	0.0398	0.0351	0.0296	0.0413	0.0319	0.0384	0.0384	0.0295	0.0225	0.0266	0.0221	0.0413	0.0338
2.0 (DMSO control at this site: 1-bp insertion 0.364, MH deletion 0.356, edited 0.125) GGTGCCCCCGAGACCTACGCGAACCGAAATCGATGTCCGGTGCGCAAGCAGGGCTGGCGTC	0.141	0.129	0.143	0.0564	0.191	0.14	0.176	0.228	0.172	0.121	0.231	0.128	0.18	0.147	0.115	0.129	0.137	0.102	0.286	0.169
8.0 GCATGCGTGTTTTGGGACAATGTAGTATACATTTGGGAGGCTCTCAGCTTTTCCCAATAAA	0.0233	0.0207	0.0186	–	–	–	–	–	–	–	0.021	–	–	–	0.0159	0.0154	0.0205	–	0.0456	–
21.0 CGATTGAGAGTCAAACGGGCCAGAAAACTCCGGGAACGGGCCAGAAAACTCCGGGGCATGG	0.124	0.106	0.132	0.0441	0.152	–	0.141	0.199	0.144	0.046	0.198	0.121	–	0.14	0.116	0.124	0.103	–	0.273	0.136
22.0 (DMSO control at this site: 1-bp insertion 0.573, MH deletion 0.229, edited 0.045) CTGATGGTTGAAGGATTTAGCCGGGGTCCTAGACGCCGGGGTCCTAGACGAAAGGGCCACG	0.0447	0.0542	0.0455	0.0167	0.0664	0.0371	0.0513	0.0926	0.0709	0.0389	0.0884	0.0476	0.0695	0.0586	0.0454	0.056	–	0.0278	0.117	0.0556
20.0 (DMSO control at this site: 1-bp insertion 0.349, MH deletion 0.138, edited 0.084) TACAGGTGTAGACTGGTTACGTGGCTGCGGAATTGACTGGTTACGTGGCTGCGGAATTTTG	0.0924	0.0867	0.0976	0.0384	0.115	0.0929	0.1	0.133	0.147	0.103	0.152	0.0728	0.111	0.106	0.0826	0.0835	0.117	0.0574	0.232	0.125
47.0 (DMSO control at this site: 1-bp insertion 0.095, MH deletion 0.585, edited 0.118) GAGTGGTCCCGAGCCAGGAACTGTGTGTGTTGCAGGGGGGCAGTAACTCCCCAACTCCCTC	0.124	0.13	0.135	0.0496	0.156	0.121	0.151	0.198	0.151	0.0862	0.199	0.123	0.171	0.143	0.0948	0.12	0.129	0.0848	0.244	0.148
